According to PubChem BioAssay:
The source made the active and inactive calls.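 Rule for the calls, unless noted: active = NADPH fluorescence slope more negative than the mean of all samples by about 3 SD, 99.7% confidence; inactive = the rest.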

Experiments:
[1] = inhibitors of TNFa-induced NFkB p65 translocation, primary screen, imaging, HUVEC, MLSMR starter and 10KST1 sets (AID 438;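 active = inhibition above 20% together with a positive visual image hit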;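 note: compound added about 3h40 before a 20 min TNFalpha stimulation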;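 for inhibition: signal is the nuclear over cytoplasmic p65 intensity ratio per well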); conditions: HUVEC TNFa-induced p65 nuclear translocation; cell count: measured here: nuclei count (cytotoxicity indicator), at 2.08 µM; inhibition: at 2 µM, stronger effect = higher value, 0% TNFa-plus-vehicle, 100% no-TNFa wells
[2] = reduction of polyQ htt aggregates in cells – imaging, exon1htt(103Q)mCFP cells, high-content imaging, primary screen (AID 483;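 active = visual image review flags a hit and inhibition of aggregation exceeds 20%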;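 note: compound exposure lasted 3 days before fixation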;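 for nuclei count: percent of the per-plate median nuclei count of sample wells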); conditions: exon1htt(103Q)mCFP cell line, aggregate imaging, at 2 µM; inhibition of aggregation: stronger effect = higher value; nuclei count: measured here: cell count, toxicity
[3] = endothelial E-selectin expression blockers – imaging, HUVEC, immunofluorescence, MLSMR starter and 10KST1 sets, primary screen (AID 487;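 active = visually confirmed hit in the image check and inhibition above 20%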;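 for inhibition: signal is fraction of cell area covered by stained E-selectin grains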;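 for nuclei count: 100% = median nuclei count of all wells on the same plate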); conditions: HUVEC TNFalpha-induced E-selectin immunofluorescence imaging, at 2 µM; inhibition: stronger effect = higher value; nuclei count: measured here: cell number, toxicity
[4] = target: Voltage-gated potassium channel subunit beta-2 (Rattus norvegicus) (UniProt P62483); test: inhibitors of rat Kvbeta2 reductase activity – biochemical, NADPH fluorescence, primary screen (AID 622;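 active = fluorescence slope higher than the sample average by over 3 SD, cut at about -0.22 in these data, passing the limit was not always enough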;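 note: slope of raw intensity against log time taken from 70 to 1610 s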); conditions: recombinant KvBeta, 4-cyanobenzaldehyde reduction, at 10 µM, stronger effect = higher value
[5] = target: Voltage-gated potassium channel subunit beta-2 (Rattus norvegicus) (UniProt P62483); test: enhancers of rat Kvbeta2 NADPH turnover – biochemical, NADPH fluorescence, primary screen (AID 623); conditions: Recombinant KvBeta, NADPH fluorescence decrease slope, 10 min; at 10 µM; stronger effect = lower value;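 note: fluorescence intensity change per second fitted from 20 to 320 s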
[6] = target: Alpha-2C adrenergic receptor (Homo sapiens) (UniProt P18825); test: compounds altering alpha2C-coupled GIRK flux – cell-based, HEK293 alpha2C/GIRK1/2, thallium flux, primary screen (AID 624;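 active = fluorescence slope after compound addition differing from the mean of all screened samples at 99.7% confidence, in either direction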;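 note: slope of fluorescence ratio to pre-addition baseline per second over 15 to 24 s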); conditions: thallium flux BTC fluorescence, at 10 µM, actives lie on both sides
[7] = blockers of RIG-like receptor reporter activation – cell-based, Sendai virus stimulus, luciferase, 10K MLSCN set, TLR/RLR signaling modifier project, primary screen (AID 602276;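 active = inhibition at or above 50% at 10 µM; inactive = inhibition below 50%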;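 note: firefly luciferase from ISG56 promoter only with Renilla not read in this screen; 0% = Sendai virus plus DMSO and 100% = medium plus DMSO without virus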); conditions: HEK293 RL24 IRF3 luciferase reporter, at 10 µM, stronger effect = higher value
[8] = TLR3 IRF3 reporter activation blockers – cell-based, poly I:C stimulus, luciferase, 10K MLSCN set, primary screen (AID 602277;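 active = inhibition of the reporter signal at or above 50%; inactive = inhibition below 50%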); conditions: HEK293-TLR3 RL24 IRF3 luciferase reporter, at 10 µM, stronger effect = higher value

Voltage-gated potassium channel subunit beta-2 (Rattus norvegicus), sequence (P62483 whole entry, looked up): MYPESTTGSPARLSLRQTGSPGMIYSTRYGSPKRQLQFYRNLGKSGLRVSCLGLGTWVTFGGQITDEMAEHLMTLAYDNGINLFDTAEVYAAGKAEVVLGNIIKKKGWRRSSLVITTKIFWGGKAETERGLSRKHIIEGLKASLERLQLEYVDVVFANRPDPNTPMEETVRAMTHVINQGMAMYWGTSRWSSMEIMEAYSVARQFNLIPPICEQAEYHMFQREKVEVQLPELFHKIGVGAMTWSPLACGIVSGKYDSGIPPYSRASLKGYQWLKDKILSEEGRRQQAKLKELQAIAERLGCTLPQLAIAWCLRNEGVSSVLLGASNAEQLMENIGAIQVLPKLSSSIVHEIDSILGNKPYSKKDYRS
Alpha-2C adrenergic receptor (Homo sapiens), sequence (P18825 whole entry, looked up): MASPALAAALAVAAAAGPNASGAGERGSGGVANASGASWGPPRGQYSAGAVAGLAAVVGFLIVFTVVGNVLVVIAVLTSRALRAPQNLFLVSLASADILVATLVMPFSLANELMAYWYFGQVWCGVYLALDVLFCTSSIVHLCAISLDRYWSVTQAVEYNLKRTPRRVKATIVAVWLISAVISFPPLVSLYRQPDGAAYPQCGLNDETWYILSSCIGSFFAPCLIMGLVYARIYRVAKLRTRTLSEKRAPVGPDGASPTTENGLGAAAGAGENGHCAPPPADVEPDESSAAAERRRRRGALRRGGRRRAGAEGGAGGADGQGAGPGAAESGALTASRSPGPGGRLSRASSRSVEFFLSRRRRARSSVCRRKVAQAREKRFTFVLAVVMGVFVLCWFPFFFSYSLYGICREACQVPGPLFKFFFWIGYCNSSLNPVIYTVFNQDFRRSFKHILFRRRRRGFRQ

Structure (SMILES) | cell count [1] | inhibition [1] | inhibition of aggregation [2] | nuclei count [2] | inhibition [3] | nuclei count [3] | fluorescence slope [4] | NADPH fluorescence slope [5] | slope [6] | inhibition [7] | inhibition [8]
CCOC(=O)Cc1nnc(NC(=O)c2ccccc2OCC)s1 | 583 | 12.6% (inactive) | 5.3% (inactive) | 102% | -43.9% (inactive) | 123% | -0.448 (inactive) | -0.000111 (inactive) | 0.005 (inactive) | 4.48% (inactive) | 4.72% (inactive)
COC(=O)C(C)NC(=O)C12CC3CC(CC(C3)C1)C2 (centres undefined) | 512 | -5.8% (inactive) | 13.2% (inactive) | 103% | -31% (inactive) | 124% | -0.321 (inactive) | -2.1e-05 (inactive) | 0.0064 (inactive) | -0.739% (inactive) | 23% (inactive)
O=C1c2ccccc2C(=O)N1C/C=C/CN1C(=O)c2ccccc2C1=O | 480 | 7.4% (inactive) | 0.3% (inactive) | 107% | -12.9% (inactive) | 113% | -0.331 (inactive) | -1.5e-05 (inactive) | 0.007 (inactive) | 23.3% (inactive) | 18.7% (inactive)
CCOC(=O)c1ccc(NCc2nc3ccccc3[nH]2)cc1 | 670 | -7.9% (inactive) | -14.3% (inactive) | 102% | -46% (inactive) | 126% | -0.558 (inactive) | 2.8e-05 (inactive) | 0.00739 (inactive) | -76.1% (inactive) | -152% (inactive)
COc1ccccc1CC(=O)NCc1ccc2c(c1)OCO2 | 372 | -0.6% (inactive) | -2.1% (inactive) | 101% | -81% (inactive) | 114% | -0.392 (inactive) | -5.4e-05 (inactive) | 0.00532 (inactive) | 7.81% (inactive) | -10.6% (inactive)
CCOC(=O)c1cc2sccc2n1Cc1ccccc1 | 417 | 7.3% (inactive) | -5.2% (inactive) | 101% | -147% (inactive) | 99.7% | -0.598 (inactive) | -9.9e-06 (inactive) | 0.00361 (inactive) | -10.3% (inactive) | -7.29% (inactive)
Cc1ccc2c(CNCc3ccco3)cc(=O)oc2c1 | 712 | 7.3% (inactive) | 21.5% (inactive) | 87.6% | -10.2% (inactive) | 96.6% | -0.519 (inactive) | -1.9e-05 (inactive) | 0.00495 (inactive) | -18.6% (inactive) | -70.4% (inactive)
Cc1cc(C)c2[nH]c(=O)c(C(c3nnnn3Cc3ccc4c(c3)OCO4)N3CCC(C)CC3)cc2c1 (centres undefined) | 716 | -1.6% (inactive) | 2.1% (inactive) | 98.1% | 70% (inactive) | 73.2% | -0.428 (inactive) | 6.4e-06 (inactive) | 0.0051 (inactive) | -4.82% (inactive) | 18.2% (inactive)
c1ccc(Cc2nn3c(Cn4cnc5ccccc54)nnc3s2)cc1 | 415 | 1.4% (inactive) | 9.2% (inactive) | 80.7% | -19.6% (inactive) | 91.6% | -0.512 (inactive) | -5.6e-05 (inactive) | 0.00479 (inactive) | 15.8% (inactive) | -2.79% (inactive)
NC(=O)c1cccc(S(=O)(=O)N2CCCCC2)c1 | 417 | 3% (inactive) | 15.9% (inactive) | 105% | 47.1% (inactive) | 87.4% | -0.473 (inactive) | -4.7e-05 (inactive) | 0.006 (inactive) | 4.76% (inactive) | 31.6% (inactive)
O=C1C2C3C=CC(C3)C2C(=O)N1c1cccc(N2C(=O)C3C4C=CC(C4)C3C2=O)n1 (centres undefined) | 227 | 8.4% (inactive) | -5.5% (inactive) | 109% | -160% (inactive) | 137% | -0.549 (inactive) | -1.2e-05 (inactive) | 0.00682 (inactive) | 3.37% (inactive) | 21.6% (inactive)
COc1ccc(C2=NO[C@@H]3C(=O)N(c4ccc5c(c4)OCCO5)C(=O)[C@H]23)cc1OC | 608 | -17.3% (inactive) | -8.9% (inactive) | 111% | 11.8% (inactive) | 98.1% | -0.541 (inactive) | 8.6e-06 (inactive) | 0.0052 (inactive) | -13.6% (inactive) | 6.66% (inactive)
CN(C)S(=O)(=O)c1ccc(C(=O)NCc2cccs2)cc1 | 436 | 4.7% (inactive) | 6.5% (inactive) | 105% | 15.4% (inactive) | 125% | -0.611 (inactive) | -2.1e-05 (inactive) | 0.00652 (inactive) | 3.68% (inactive) | 3.16% (inactive)
Fc1ccc(-c2ccc(-c3nn4c(-c5ccco5)nnc4s3)o2)cc1 | 243 | -2.4% (inactive) | 1.7% (inactive) | 92.7% | -25.8% (inactive) | 101% | -0.394 (inactive) | -3e-05 (inactive) | 0.00935 (inactive) | -5.55% (inactive) | -13.1% (inactive)
